Assay results as given in PubChem BioAssay AID504385 (National Center for Advancing Translational Sciences (NCATS), 2011).
The source made the active and inactive calls. How the calls were made is not given here.

Molecular target: Lutropin-choriogonadotropic hormone receptor (Homo sapiens) (UniProt P22888)
Assay: Counterscreen for antagonists of the thyroid stimulating hormone receptor: ELISA activity in a Luteinizing Hormone Receptor cell line
Conditions: HEK293 LHR cells, LH-induced cAMP ELISA
Excerpt: TSH is an alpha/beta heterodimeric glycoprotein hormone secreted from the anterior pituitary gland which belongs to the glycoprotein hormone family. The actions of TSH are mediated by a seven-transmembrane receptor, which upon TSH binding couples preferentially to the G-alpha (s) protein (Gs), resulting in activation of adenylate cyclase and increase in cyclic adenosine 3', 5' monophosphate (cAMP). The TSH receptor (THSR) is mainly expressed in thyroid follicular cells and regulates their growth and function. This cell based assay was conducted on a TSHR transfected HEK 293 cell line, measuring cAMP stimulation using antibody-based Homogeneous Time Resolved Fluorescence (HTRF). Our goal is to identify small molecules that will inhibit (antagonize) the thyroid-stimulating hormone receptor (TSHR), a member of the 7 transmembrane-spanning receptor (7TMR) family of cell surface receptors. TSHR-mediated hyperthyroidism is important in thyroid pathology. The development of small molecule antagonists of TSHR may lead to therapeutic approaches for TSHR-mediated hyperthyroidism caused by constitutively activating mutations or stimulating auto-antibodies associated with Graves' disease. Graves' disease is the leading cause of hyperthyroidism and is caused by autoantibodies that stimulate TSHR (TsAbs) causing thyroid growth and unregulated overproduction of thyroid hormones and existing treatments have liabilities (agranulocytosis). In addition, TSHRs are known to be expressed in multiple extrathyroidal tissues including bone, brain, kidney, testis, fat and cells of the immune system but the role of the TSHR in these tissues is not clear. Therefore, TSHR antagonists/inverse agonists could be used as probes of extrathyroidal TSHR function. Finally, TSHR inverse agonists, which are a subclass of antagonists that inhibit agonist-independent (or basal or constitutive) TSHR signaling, could be used to inhibit TSH-independent signaling in patients with recurrent or metastatic thyroid cancer who are receiving thyroid hormone to suppress TSH. In order to confirm specificity of the compounds to the TSHR, a confirmatory assay was conducted on a similar family member, the Luteinizing Hormone Receptor, transfected into a HEK 293 cell line, using an orthogonal detection technology to measure cAMP stimulation: an ELISA based cAMP competition assay using cAMP-Screen Direct System (Applied Biosystems, Foster City, CA)/
Transiently transfected HEK-EM 293 cells or cells stably expressing LHR were seeded into 96-well plates at a density of 7 x10^4 cells per well in DMEM containing 10% FBS. Cells were cultured for 24 h before incubation for 20 min in HBSS/10 mM HEPES (pH 7.4). To determine the effect of the compound on LH induced LHR activity, cells were incubated for 20 min with the compound in HBSS/HEPES without IBMX and subsequently for 40 min with bovine LH (Sigma) and the compound in HBSS/HEPES supplemented with 1 mM IBMX at 37 C. The levels of cAMP in cells incubated in HBSS/HEPES without IBMX were subtracted in all experiments. After aspiration of the incubation medium, cells were lysed using lysis buffer of the cAMP-Screen Direct system (Applied Biosystems, Foster City, CA). The cAMP content of the cell lysate was determined using the method described in the manufacturer's protocol. The chemiluminescence signal was measured in a VICTOR3 V 1420 multilabel counter (PerkinElmer, Norwalk, CT). The potency (IC50) of the ligands were obtained from dose-response curves by data analysis with GraphPad Prism 4 for Windows.

Sequence of Lutropin-choriogonadotropic hormone receptor (Homo sapiens) (P22888 whole entry, looked up): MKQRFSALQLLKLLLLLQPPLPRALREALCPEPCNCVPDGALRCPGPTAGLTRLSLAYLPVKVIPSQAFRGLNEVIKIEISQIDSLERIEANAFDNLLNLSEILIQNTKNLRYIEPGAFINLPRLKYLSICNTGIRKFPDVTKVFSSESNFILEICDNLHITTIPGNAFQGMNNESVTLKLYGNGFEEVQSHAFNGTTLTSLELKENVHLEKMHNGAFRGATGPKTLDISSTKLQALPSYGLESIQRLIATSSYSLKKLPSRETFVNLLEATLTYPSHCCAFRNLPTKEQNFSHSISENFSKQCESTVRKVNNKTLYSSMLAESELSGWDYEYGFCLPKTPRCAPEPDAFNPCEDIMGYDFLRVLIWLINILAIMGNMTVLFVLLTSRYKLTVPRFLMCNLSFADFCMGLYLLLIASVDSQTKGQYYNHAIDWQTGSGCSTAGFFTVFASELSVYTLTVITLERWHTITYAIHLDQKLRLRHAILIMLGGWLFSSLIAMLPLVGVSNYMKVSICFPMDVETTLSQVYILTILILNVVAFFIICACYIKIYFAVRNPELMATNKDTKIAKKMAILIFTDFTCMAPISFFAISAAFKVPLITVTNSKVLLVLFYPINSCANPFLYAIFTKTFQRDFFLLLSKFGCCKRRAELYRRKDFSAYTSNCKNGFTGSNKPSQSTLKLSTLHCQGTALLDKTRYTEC

| Compound | outcome | IC50 |
| --- | --- | --- |
| COc1ccc(C2Nc3ccccc3C(=O)N2Cc2cccnc2)cc1COc1c(C)cccc1C (configuration not stated) | inactive | – |
| COc1ccc(C2Nc3ccccc3C(=O)N2Cc2ccco2)cc1CSc1c(C)cccc1C (configuration not stated) | inactive | – |
| Cc1cccc(C)c1OCc1cccc(C2Nc3ccccc3C(=O)N2Cc2ccco2)c1 (configuration not stated) | inactive | – |
| CCc1cccc(CC)c1OCc1cc(C2Nc3ccccc3C(=O)N2Cc2ccco2)ccc1OC (configuration not stated) | inactive | – |
| COc1ccc(C2Nc3ccccc3C(=O)N2Cc2ccco2)cc1COc1c(C)cc(NC(C)=O)cc1C (configuration not stated) | inactive | – |
| COc1ccc(C2Nc3ccccc3C(=O)N2Cc2ccc(C)o2)cc1COc1c(C)cccc1C (configuration not stated) | inactive | – |
| COc1ccc(C2Nc3ccccc3C(=O)N2Cc2ccco2)cc1COc1c(C)cccc1C (configuration not stated) | – | 480 nM (active) |
